Structures are written as SMILES.

In assay [1] the test system is Vero E6 infected with SARS-CoV-2. The experiment in a line: morphology score (similarity to uninfected cells); higher = more like uninfected cells. The following applies: 24 h.
The test system is the same in assay [2]. The experiment in a line: SARS-CoV-2 infection rate relative to infected DMSO; higher = more infection, active = 60 or less. The following applies: 24 h.

Compound `CNC(=O)c1ccc2c(c1)CCO[C@H]2CCN1CCN(c2ccc(C(N)=O)cc2)CC1` (10 µM) displayed a morphology score in assay [1] of 0.0173. Moreover, the SARS-CoV-2 infection rate in assay [2] was 106% (inactive).
`CC(C)c1cccc2c1OC(C(C)C)C(=S)N2CC(=O)O` (stereo not drawn) (10 µM): in assay [1], the morphology score worked out at 0.0177. Further, in assay [2], the SARS-CoV-2 infection rate is 102% (inactive).
In turn, `S=C(NCc1ccc2c(c1)OCO2)N1CCN(c2ncnc3c2oc2ccccc23)CC1` [amuvatinib] (0.833333 µM) came in with a morphology score in assay [1] of 0.0595. Besides, the SARS-CoV-2 infection rate in assay [2] is 92.5% (inactive).
The corresponding values for `CC(CN(C)C)CN1c2ccccc2CCc2ccccc21` (stereo not drawn) [trimipramine] (10 µM) are 0.451 and 80.5% (inactive).
The corresponding values for `CCN(CC)CCOC(=O)C1(c2ccccc2)CCCC1` [caramiphen] (10 µM) are 0.145 and 95.5% (inactive).
The compound `NCC1OC(C23CC4CC(CC(C4)C2)C3)Cc2c1ccc(O)c2O` (stereo not drawn) (0.833333 µM) came in with a morphology score in assay [1] of -0.0685. In assay [2], the SARS-CoV-2 infection rate was 115% (inactive).
The corresponding values for `COc1ccccc1C(=O)Nc1cc2c(cc1N1CCCC1)n(C)c(=O)n2C` (10 µM) are 0.0131 and 93.5% (inactive).
As for `C[C@H](CCC(=O)O)[C@H]1CC[C@H]2[C@@H]3C(=O)C[C@@H]4CC(=O)CC[C@]4(C)[C@H]3CC(=O)[C@]12C` [dehydrocholate-acid] (10 µM), the morphology score in assay [1] turned out to be 0.231. Also, the SARS-CoV-2 infection rate in assay [2] was 94.8% (inactive).
Consider `CCOC(=O)c1ccc(NC2CCCCC2)c(N)c1` [ferrostatin-1] (10 µM), for which, in assay [1], the morphology score was found to be 0.117. In assay [2], the SARS-CoV-2 infection rate is 94% (inactive).
The corresponding values for `COc1ccc(OC)c(C(O)C(C)N)c1` (stereo not drawn) [methoxamine] (10 µM) are -0.12 and 108% (inactive).
In the case of `CC[C@@H]1C(=O)N(C)c2cnc(Nc3ccc(C(=O)NC4CCN(C)CC4)cc3OC)nc2N1C1CCCC1` (10 µM), the morphology score in assay [1] is -0.305. For the same compound, the SARS-CoV-2 infection rate in assay [2] was 104% (inactive).
As for `C[C@H](N)C(=O)N[C@@H](CCC(N)=O)C(=O)O` [dipeptamin] (10 µM), in assay [1], the morphology score was 0.00346. Moreover, the SARS-CoV-2 infection rate in assay [2] is 102% (inactive).
Taken in the same sequence, the figures for `Cc1ncc(C[n+]2csc(CCOP(=O)(O)OP(=O)(O)O)c2C)c(N)n1` [thiamine-pyrophosphate] (10 µM) were 0.112 and 105% (inactive).
For the compound `O=c1[nH]c2ccccc2n1C1CCN(CCOc2ccccc2)CC1` [oxiperomide] (0.833333 µM), in assay [1], the morphology score was -0.0147. The SARS-CoV-2 infection rate in assay [2] was 104% (inactive).
`CC(C)(C)NCC(O)COc1cccc2[nH]c(C#N)cc12` (stereo not drawn) [cyanopindolol] (10 µM) gave a morphology score in assay [1] of -0.0665. The SARS-CoV-2 infection rate in assay [2] is 107% (inactive).
Turning to `O=C(O)c1ccc(S(=O)(=O)N(Cc2ccc(OC(F)(F)F)cc2)c2ncc(C(F)(F)F)cc2Cl)cc1` (10 µM), in assay [1], the morphology score turned out to be 0.114. For the same compound, the SARS-CoV-2 infection rate in assay [2] is 102% (inactive).
`CCCCCCCCCCCCCCCCO` [1-hexadecanol] (10 µM) returned a morphology score in assay [1] of -0.278. Also, in assay [2], the SARS-CoV-2 infection rate was 110% (inactive).
The corresponding values for `NCCC(O)(P(=O)(O)O)P(=O)(O)O` [pamidronate] (10 µM) are 0.09 and 114% (inactive).
In assay [1], `CC(=O)OCC(=O)[C@@]1(O)CC[C@H]2[C@@H]3CCC4=CC(=O)C=C[C@]4(C)[C@@]3(Cl)[C@@H](Cl)C[C@@]21C` [dichlorisone-acetate] (10 µM) came in with a morphology score of -0.00102. For the same compound, in assay [2], the SARS-CoV-2 infection rate was 102% (inactive).
For `C[C@H](CCC(=O)NCCS(=O)(=O)O)[C@H]1CC[C@H]2[C@@H]3[C@@H](O)C[C@@H]4C[C@H](O)CC[C@]4(C)[C@H]3CC[C@]12C` [ursodeoxycholyltaurine] (10 µM), the morphology score in assay [1] turned out to be 0.0842. Further, in assay [2], the SARS-CoV-2 infection rate is 102% (inactive).
Compound `COc1cc(Nc2c(C#N)cnc3cc(OCCCN4CCN(C)CC4)c(OC)cc23)c(Cl)cc1Cl` [bosutinib] (10 µM) gave a morphology score in assay [1] of 0.00987. The SARS-CoV-2 infection rate in assay [2] is 96.5% (inactive).
In assay [1], `COc1ccc(-c2cc(=O)c3c(OC)c(OC)c(OC)c(OC)c3o2)cc1` [tangeritin] (10 µM) gave a morphology score of 0.00246. Besides, in assay [2], the SARS-CoV-2 infection rate was 105% (inactive).
`CCCC[C@H]1C(=O)N(c2ccccc2)N(c2ccc(O)cc2)C1=O` [oxyphenbutazone] (0.833333 µM): the morphology score in assay [1] worked out at 0.131. Besides, the SARS-CoV-2 infection rate in assay [2] was 102% (inactive).
In assay [1], `CS(=O)(=O)Oc1ccc2c(NC(N)=O)c(C(=O)c3ccc(Cl)cc3Cl)oc2c1` [lirimilast] (10 µM) gave a morphology score of 0.204. Further, in assay [2], the SARS-CoV-2 infection rate is 101% (inactive).
The corresponding values for `O=C1N(c2ccccc2)c2ccccc2C1(Cc1ccncc1)Cc1ccncc1` [linopirdine] (10 µM) are 0.249 and 91% (inactive).
Taken in the same sequence, the figures for `C[C@H](CCC(=O)NCCS(=O)(=O)O)[C@H]1CC[C@H]2[C@@H]3[C@H](O)C[C@@H]4C[C@H](O)CC[C@]4(C)[C@H]3C[C@H](O)[C@]12C` [taurocholate] (10 µM) were -0.0884 and 116% (inactive).
The corresponding values for `C[N+](C)(CCOc1ccccc1)Cc1ccccc1` [bephenium-hydroxynaphthoate] (10 µM) are 0.171 and 94.5% (inactive).
As for `C[C@@H](O[C@H]1OCCN(Cc2nn(P(=O)(O)O)c(=O)[nH]2)[C@H]1c1ccc(F)cc1)c1cc(C(F)(F)F)cc(C(F)(F)F)c1` [fosaprepitant-dimeglumine] (10 µM), the morphology score in assay [1] was 0.0215. Further, in assay [2], the SARS-CoV-2 infection rate is 112% (inactive).
Taken in the same sequence, the figures for `Cc1ccc(-c2csc3ncnc(SCCC(=O)O)c23)cc1` (10 µM) were 0.15 and 103% (inactive).

The values are drawn from the supplement of paper PMC13380429.
